Reference: PubChem BioAssay (NCI)
Compounds without any hit were thinned out: in the full panel of roughly 83,000, 20% have a hit.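 The test compound was applied at a single concentration to cells in 96-well plates for 48 hours, and percent growth was recorded.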 A number with no mark means an inactive call. Active and inactive are the calls of the source. Rule for the calls: active = growth percent below 10; inactive = the rest.

Experiments:
Experiment in all cases: NCI-60 one-dose screen, 48 h (100 = growth as untreated, 0 = no growth, -100 = all killed)
Conditions in all cases: 10 µM unless noted
[1] = tested on: T-47D breast
[2] = tested on: BT-549 breast
[3] = tested on: MDA-MB-435 melanoma
[4] = tested on: SW-620 colon
[5] = tested on: MCF7 breast
[6] = tested on: HCT-116 colon
[7] = tested on: KM12 colon
[8] = tested on: HCC-2998 colon

Structure (SMILES)	growth [1]	growth [2]	growth [3]	growth [4]	growth [5]	growth [6]	growth [7]	growth [8]
Nc1ncnc2c1N=C(c1ccc(Cl)cc1)CC(c1ccc3c(c1)OCO3)N2 (stereo unspecified)	93.8%	95.5%	101%	100%	81.2%	83.7%	103%	
Cn1cc(-c2csc(-c3c[nH]c4ccc(Br)cc34)n2)c2cnccc21	-51.5% (active)	7.16% (active)	-92% (active)	-82.6% (active)	-68.6% (active)	-90.9% (active)	-79.9% (active)	-76.5% (active)
O=C1c2cccc3cccc(c23)C(=O)N1N1C(=O)c2cccc3c(N4CCOCC4)ccc(c23)C1=O	91.7%	87.2%	102%	100%	94.9%	91.3%	100%	
CC1=NN(c2nc(SCC(=O)Nc3nc4ccc(C)cc4s3)nc(-c3ccccc3)c2C#N)C(=O)C1	91.3%	95.5%	103%	102%	96.8%	101%	101%	104%
O=C(NCCCN1CCOCC1)c1cccc(N2C(=O)/C(=C/c3ccc(F)cc3)SC2=S)c1	91.7%	96.8%	95.3%	95.9%	92.9%	96.7%	99.6%	97.1%
O=C(c1ccc(-c2ccccc2)cc1)c1ccc([N+](=O)[O-])cc1	92.8%	94.5%	92.6%	101%	95.9%	92.6%	97%	
O=C(Nc1ccc(NC(=O)c2cc(=O)[nH]c3ccccc23)cc1)Nc1cccc(C(F)(F)F)c1	58.1%	62.8%	77.1%	59.6%	70.7%	41.1%	53.3%	
Cc1cc(Cl)ccc1Nc1nc(C(F)(F)F)ccc1C(=O)N/N=C/c1ccc([N+](=O)[O-])cc1	-1.52% (active)	6.01% (active)	6.79% (active)	93.4%	-47.7% (active)	6.32% (active)	-20.6% (active)	
CCCCCOc1ccc(C(=O)/C(Br)=C/C(=O)O)cc1	92.6%	110%	104%	111%	91.7%	89.2%	107%	
COc1cc(-c2cc(-c3ccc(N(C)C)cc3)nc(N3CCC(O)CC3)c2C#N)cc(OC)c1OC	8.21% (active)	30.6%	-18.5% (active)	21.1%	0.557% (active)	-38.9% (active)	-0.387% (active)	
COC(=O)c1c2c(c(C)[n+]([O-])c1C)C(=O)C=C(NCc1ccc(Br)cc1)C2=O	-42.8% (active)	-93.5% (active)	-92.8% (active)	-17.2% (active)	-56.9% (active)	-17.2% (active)	-11.3% (active)	
Cc1ccc(S(=O)(=O)N2CCCC2CO)cc1 (stereo unspecified)	100%	86.6%	111%	96.8%	91.3%	96.8%	104%	
O=[N+]([O-])/C(=C/C=C/c1ccccc1)c1ccccc1	46.4%	103%	70.6%	5.75% (active)	23.5%	-5.29% (active)	38.8%	
COc1cc(CNS(=O)(=O)c2ccc(C)cc2)ccc1OCc1cn(-c2ccc(Br)cc2)nn1	101%	110%	101%	99.1%	88%	100%	103%	
Cc1ccc(Cl)cc1Nc1nc(C(F)(F)F)ccc1C(=O)N/N=C/c1cccnc1	32.9%	36.7%	39.5%	22.7%	11.7%	25%	34.7%	
CCOC(=O)CNP(=O)(OC[C@@H](Cc1ccccc1)NC(=O)c1cc2ccccc2s1)Oc1ccccc1 (stereo partly specified)	55.3%	74.6%	8.66% (active)	47.3%	51.2%	71.9%	42.3%	
O=C1CNC(c2ccccc2)C(c2ccccc2)N1 (stereo unspecified)	104%	82.8%	105%	98.5%	91.8%	93%	100%	
C/C(Nc1ccc(Cl)c(Cl)c1)=C1\CCOC1=O	86.6%	87.2%	82.5%	111%	96.1%	80.7%	96.2%	90.3%
COC(=O)c1cc(-c2ccc(S(C)(=O)=O)cc2)[nH]c1N/N=C/c1c(Cl)cccc1Cl	31.2%	70.7%	-69.7% (active)	15%	-5.62% (active)	11.4%	20.6%	
COc1ccc(C(=S)N2CCN(c3ccccc3Cl)CC2)cc1OC	79%	90.6%	91.7%	106%	106%	87.1%	123%	
COc1cc(CNS(=O)(=O)c2ccc(C)cc2)ccc1OCc1cn(-c2ccc(F)cc2)nn1	53.7%	83.6%	94.4%	98.6%	85.9%	83.6%	97.6%	
CCn1c(=S)[nH]c2c(=O)n(C)c(=O)n(C)c21	104%	92.6%	103%	112%	102%	93.1%	111%	
O=C(c1ccc(-c2nc(CSc3nc4ccccc4s3)no2)cc1)N1CCSCC1	11.1%	67.7%	70.6%	82.4%	72.5%	49.8%	57.7%	94.9%
CCOC(=O)c1cc(-c2ccc([N+](=O)[O-])cc2)n(-c2ccc(C(=O)O)c(O)c2)c1C	38.2%	95.7%	50.6%	93.2%	53.9%	49.4%	86.8%	98.9%
COc1cccc(CNc2ncnc3c2ncn3C2OC(CO)C(O)C2O)c1O (stereo unspecified)	16.6%	-9.05% (active)	5.51% (active)	6.4% (active)	65.5%	10.2%	36.6%	
CCn1c(SCC(=O)c2ccc(Br)cc2)nnc1-c1ccncc1	105%	116%	102%	102%	92.6%	105%	106%	
COc1ccc2c3c([nH]c2c1)C(=O)c1nc(C)ccc1C3=O	48.5%	71.7%	-76.2% (active)	42.8%	41%	30.3%	36.6%	
COC(=O)c1c2c(c(C)[n+]([O-])c1C)C(=O)C=C(NCc1ccc(OC)cc1)C2=O	-31% (active)	-88.8% (active)	-91.6% (active)	0.249% (active)	-55.1% (active)	-11.6% (active)	-3.93% (active)	
COc1ccc(C2=Nc3c/c(=C\c4c(O)[nH]c5ccc(Cl)cc45)ccc3=N2)cc1	53.7%	35.3%	-68.5% (active)	5.99% (active)	0.287% (active)	33.6%	17.1%	35.5%
CCOc1nc(-c2ccccc2)cc2c(O)c(C(=O)NN)[nH]c(=O)c12	108%	126%	113%	97.4%	127%		104%	
